Source: PMC12136788
Positions count from the first letter of the chain named. In all, about 5,800 sequences were measured (“enrichment r”: median about 0.54, highest 2% from about 16 on). Shown is part of a subset that was picked to be rich in the highest values.

B1: chrX:48700291:48700392:+|CDS|ENSG00000101945|unk|FALSE|unique (ssRNA)
RNA: GGGAGUUCUACAGUCCGACGAUCGCUCCGUCGCUGGGAGCAGGAGCUCAAUGCCAAGCGCAGCCAUCUGGGACGCAUCACUGUAGAGAAUGAGGUGGACCUGGACGGCCCUCCGCGGGCCUUCGUGUACAUCAAUGAGUACCGCAACAGAGGAUUGAGCAUCA
B2: chr21:14371318:14371404:-|3pUTR|ENSG00000155304|msi1_unk|FALSE|overlapping (ssRNA)
RNA: GGGAGUUCUACAGUCCGACGAUCUAUGAAUAACAAUCUGAAGUCUUUUCAUAAAAAAAAUUAAUAAACUUUAGUUGUACAUUUAGCCAGUGUUAUUUGAAGUAUGUAACUUUUAAAAUAUUAAGUGUCUUGUAUGAUUAGAAUCAACAGAGGAUUGAGCAUCA
B3: chr11:69651696:69651723:+|3pUTR|ENSG00000110092|msi1_unk|total|mutant (ssRNA)
RNA: GGGAGUUCUACAGUCCGACGAUCGAGGAUCCGGUUCCAUCCUUUACGUGUUUAAAAAAAAGCAUAAAAACAUUUUAAAAACACCGAAAAAUUCAGCAAACCAUUUUUAAAGCCGAAGAGGGUUUCCGGCCGAAAAACAUAUUCCAACAGAGGAUUGAGCAUCA
B4: chr10:121957106:121957207:-|3pUTR|ENSG00000107672|msi1|FALSE|bound_elsewhere (ssRNA)
RNA: GGGAGUUCUACAGUCCGACGAUCUGUAUCGUACAUAUUGUAUGAUUCAACAUUUUUAAAGGCAGAUUGUUUUUAGUAAAAUGUAGCUUUUGAUAGUUAAUAAAUUUGUCAUGGUUGUCUUUGAUUAAAGGAAACUCACCGCCACAACAGAGGAUUGAGCAUCA
B5: chr11:69651696:69651723:+|3pUTR|ENSG00000110092|msi1_unk|FALSE|overlapping (ssRNA)
RNA: B3 RNA with C30U, C31A, C83U, C84A, C112U, C113A, C125U, C126A, C129U, C130A
B6: chr11:69651733:69651797:+|3pUTR|ENSG00000110092|msi1_unk|FALSE|overlapping (ssRNA)
RNA: GGGAGUUCUACAGUCCGACGAUCAAAACAUUUUAAAAACAUAGAAAAAUUCAGCAAACCAUUUUUAAAGUAGAAGAGGGUUUUAGGUAGAAAAACAUAUUCUUGUGCUUUUCCUGAUAAAGCACAGCUGUAGUGGGGUUCUAGCAACAGAGGAUUGAGCAUCA
B7: chr2:206311781:206311882:+|3pUTR|ENSG00000204186|unk|FALSE|unique (ssRNA)
RNA: GGGAGUUCUACAGUCCGACGAUCUAGUGUUUAGAGUCCUUUCAUUUUAAGAUUCAGAAACAGCCUUUGUCCAACAUUUUCUGUAGAAGAACUUCAUCUUAAUUUAUGUCACAAAAUAAUUUAGCACCGUAUAUAGAAUUUUGUCAACAGAGGAUUGAGCAUCA
B8: chr20:13714314:13714426:-|3pUTR|ENSG00000089048|unk|total|mutant (ssRNA)
RNA: GGGAGUUCUACAGUCCGACGAUCUUUUUCCCGCCAUAAAGGAUGGAAGUCAAGAACUUUUUGUUGUUCCGUCAUGUUAAGUACCGUUUAUGAAAUUAACUUGUAAAUAAAAGUGUAAAAUAUUUUCAUUAUUUUGUACCGCACCAACAGAGGAUUGAGCAUCA
B9: chr10:121957106:121957207:-|3pUTR|ENSG00000107672|msi1|total|mutant (ssRNA)
RNA: B4 RNA with U73C, A74C, U83C, A84C, U93C, A94C
B10: chr20:13714314:13714426:-|3pUTR|ENSG00000089048|unk|FALSE|unique (ssRNA)
RNA: B8 RNA with C30U, C31A, C68U, C69A, C83U, C84A, C138U, C139A
B11: chr2:206311781:206311882:+|3pUTR|ENSG00000204186|unk|total|mutant (ssRNA)
RNA: B7 RNA with U24C, A25C, U31C, A32C, U83C, A84C, U121C, A122C, U133C, A134C
B12: chr8:30995801:30996592:-|three_prime_utr|ENSG00000172733|control|control|control (ssRNA)
RNA: GGGAGUUCUACAGUCCGACGAUCUUGUUUUUUUUAAUUCAUCAAGCCUUUCGUUUUCAAACCACCAUUUGUCAGCCUUGAGGUAGAGAGACAUAUAGAUUUGAAAAUACUUUCUUAAGAGAUCAUGUAACUAUAUAACUCUGACAACAGAGGAUUGAGCAUCA
B13: ENSG00000198589:be:win_9051|3pUTR|ENSG00000198589|bound_else_gene|NA|bound_elsewhere_windowed (ssRNA)
RNA: GGGAGUUCUACAGUCCGACGAUCGUAAAUGUAAUUUAAAACAUCUCAAUUAAGUCUGUCUAUCAAUAUUGUUCUUCAAGCAUGUUUUAGACCUAGAAAAGUAUGGUUUGGGGGAGGCUAUUUUAUUGUGUGGUUAGCACAAGGCAACAGAGGAUUGAGCAUCA
B14: ENSG00000150403:stop:overlap|stop_codon|ENSG00000150403|stop_codon|NA|stop_codon (ssRNA)
RNA: GGGAGUUCUACAGUCCGACGAUCUGUCCAGGUUCCUCAUGGGCAGUGCUCGGGGUGACAAAGAAGGCAACAGAACAGCCCUCUAGCAGAGCGUCAGUGCAGUCGUGUUAUCCCGGCUUUUACAGAAUAUUCUUGUCCUAUUUUCAACAGAGGAUUGAGCAUCA
B15: chr1:37566712:37566813:+|3pUTR|ENSG00000163879|unk|FALSE|unique (ssRNA)
RNA: GGGAGUUCUACAGUCCGACGAUCGCUUUAUUUCCCUAGCACUGGUGAAGGGCUUCAACUGUCAAACCUCAGAACAAAUGCAUUAGGGCCUUAGAAAUGUCAAUGGGGCAGGAAGAAAACACAAUUUCUAACUGCCUGUUUUUGCAACAGAGGAUUGAGCAUCA
B16: chr16:16142165:16142266:+|3pUTR|ENSG00000103222|msi1|total|mutant (ssRNA)
RNA: GGGAGUUCUACAGUCCGACGAUCAUUGAUGUGGGGUAAAUAUUAAGGAGAUGGCCUCAUGGGAAUUUGACCUUGACCCGAAACCGAGACUGAGAGUGAGCAACCAGCUGGAAGGUACUAUGCCAGUCCCCGCAGAAAAAUGUGCAACAGAGGAUUGAGCAUCA
B17: chr20:4701031:4701132:+|3pUTR|ENSG00000171867|msi1|total|mutant (ssRNA)
RNA: GGGAGUUCUACAGUCCGACGAUCCACCGUUUCUGUAAUUGGCUUUUGAAUCAAAGAACCGGGAGACAAUCUAAAAAAUAUCUCCGGUUGGAGAUGACAGAAAUAUGAUUGAUUUGAAGUGGAAAAAGAAAUUCUGUUAAUGUUCAACAGAGGAUUGAGCAUCA
B18: chr19:21059139:21059240:+|3pUTR|ENSG00000118620|unk|total|mutant (ssRNA)
RNA: GGGAGUUCUACAGUCCGACGAUCGUAAAAAUGAAAAUAUUUAAUCCAAAAUUAAGUCUAUGUAAAUAUCAGAGAAUUUACUGCCGAAAUAUAUAAGGCACUGAGACUUCAGAUAUUAUACUAAAUCAGAGUGCUGAGUACCGACAACAGAGGAUUGAGCAUCA
B19: chr17:42200006:42200107:-|3pUTR|ENSG00000173757|unk|total|mutant (ssRNA)
RNA: GGGAGUUCUACAGUCCGACGAUCAAGCUGCCGUUUGCCUUGGCUUGGUUUCAUACACUGAUUUAUUUUUCUAUGCCAGGCAGCCGAGUCUCUCUGCCUCUGAGGAGCAGGCUACCCGCAUCCCACUCAGCCCCUCCCUACCCCCAACAGAGGAUUGAGCAUCA
B20: chr20:3582170:3582271:+|CDS|ENSG00000088812|msi1|FALSE|bound_elsewhere (ssRNA)
RNA: GGGAGUUCUACAGUCCGACGAUCGGCCUUCGGAAGAUCAAUGUGUCCUACUGGUGCUGGGAAGAUAUGUCCCCAUUUACAAAUAGUUUACUACAGUGGAUGCCGUCUGAGCCCAGUGAUGCUGGAUUCUGUGGAAUUUUAUCACAACAGAGGAUUGAGCAUCA
B21: chr3:10101824:10101929:+|3pUTR|ENSG00000144554|unk|total|mutant (ssRNA)
RNA: GGGAGUUCUACAGUCCGACGAUCAAAAUCUCUGAGUCAUGAUUCUGGACUUUGGGAGCCCGUUUUGAAACUCUGAUUUAUUGCCGAACUCCGGCUUGUACCAAUUUUACAAAUAAAUUCUGUUCUAAGUUCUGCCUCAGUUGCCAACAGAGGAUUGAGCAUCA
B22: ENSG00000166086:stop:overlap|stop_codon|ENSG00000166086|stop_codon|NA|stop_codon (ssRNA)
RNA: GGGAGUUCUACAGUCCGACGAUCUCCUGCUGCUGCUUUUCAGGGAGUCAAGUCUAGUCUGCUUUCCAAGGCUGCAUUCUAAGUAGUGAAGCCUCAACUUCAUAUUUACCUAAAGCAGGACACCACACUCUUCCCCUGGCAGCCCAACAGAGGAUUGAGCAUCA

Target: MSI1 full-length (mouse, UniProt Q61474 1-362)
Experiment: nsRBNS (natural sequence RNA bind-n-seq); RBNS binding buffer (assumed for nsRBNS): 25 mM Tris pH 7.5, 150 mM KCl, 3 mM MgCl2, 0.01% Triton X-100, 500 ug/ml BSA, 20 U/ml SUPERase-In, 4 C; UNK is unkempt and MSI1 is Musashi-1; names of the RNAs are library labels; protein concentration not given here; high values mean tight binding

Sequence of MSI1 full-length (Q61474 whole entry): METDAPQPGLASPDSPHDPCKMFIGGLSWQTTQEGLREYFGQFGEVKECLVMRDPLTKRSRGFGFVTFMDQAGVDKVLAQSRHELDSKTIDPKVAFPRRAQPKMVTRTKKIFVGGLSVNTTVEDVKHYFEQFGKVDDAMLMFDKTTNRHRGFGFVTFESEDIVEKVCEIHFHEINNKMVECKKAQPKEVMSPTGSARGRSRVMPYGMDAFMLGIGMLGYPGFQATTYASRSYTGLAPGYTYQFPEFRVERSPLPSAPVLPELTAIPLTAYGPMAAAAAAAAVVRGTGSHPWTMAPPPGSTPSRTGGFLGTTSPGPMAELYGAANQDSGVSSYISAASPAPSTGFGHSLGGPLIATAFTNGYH

Row | Binder | binding signal
1 | B1 | 0.398 enrichment R
2 | B2 | 6.15 enrichment R
3 | B3 | 0.383 enrichment R
4 | B4 | 17.9 enrichment R
5 | B5 | 17.8 enrichment R
6 | B6 | 13.6 enrichment R
7 | B7 | 16.7 enrichment R
8 | B8 | 0.796 enrichment R
9 | B9 | 0.237 enrichment R
10 | B10 | 58.4 enrichment R
11 | B11 | 0.669 enrichment R
12 | B12 | 0.712 enrichment R
13 | B13 | 3.05 enrichment R
14 | B14 | 0.829 enrichment R
15 | B15 | 0.39 enrichment R
16 | B16 | 0.411 enrichment R
17 | B17 | 0.277 enrichment R
18 | B18 | 4.16 enrichment R
19 | B19 | 0.705 enrichment R
20 | B20 | 0.86 enrichment R
21 | B21 | 0.338 enrichment R
22 | B22 | 0.461 enrichment R
